# The supplement of paper PMC8728848
# This is one part of a sample in which the strongest signals are shown more often than they occur.
# B1: GS7807I-bvu-563-22-563 (Bacteroides vulgatus) (protein)
# chain: IFSSCTDDFEKLNTSNIQVDPADLPFAAQCTEPMTYCYPPQQNMFQFWTNLTIDLYGGYFMTPNGNFTNGDMGENRGHSGGMYENYYLHIFNNTRRIIAQCDASGERGLSGVMRIVQAYGTLMTTDAYGPIPYSSILSGENEVYFEFDSQKDLYKAMLEDLSTAITDISAMGADEIAKLKSFDCWCNGDKDLWVKIANTMKLRMALRLSKRETEAGNAGMNLKAIATEAAQNTLATVNKDILIDKSLENEMWLMFNWGDCGFNANLVTIMSGTKDPRQPLYMTLNTGDIKNEAGTTTVAANSQYLGIRFASGLPAKPNSWGNFSGWIQGNNGSSYSMPLPIMKAAEAYFLLAEAKLRWDIGSESVKNLYENGIRVSMTNELAYRGAYAGIKEYPEGAVDAYINGTSTQIDYTDPIKAELSTPAVNKLSVKWDESASNEEKLERIITQKWLALFPLSTEGWAEQRRTGYPRFFPAFVNESNGAVNTEEGVRRVIYSSQAYDANAKGVEGGIKLLDEENSSKFGISGDKGGTHLWWDNADKGNF
# Experiments:
# Assay in all cases: glycan array binding signal (z-score within array); higher = stronger binding
# Settings in all cases: glycan notation: IUPAC condensed, linker removed
# [1] = biological target: GlcNAc(b1-3)Gal(b1-4)GlcNAc(b1-3)Gal(b1-4)GlcNAc(b1-3)Gal(b1-4)GlcNAc(b1-2)[GlcNAc(b1-3)Gal(b1-4)GlcNAc(b1-3)Gal(b1-4)GlcNAc(b1-3)Gal(b1-4)GlcNAc(b1-6)]Man(a1-6)[GlcNAc(b1-3)Gal(b1-4)GlcNAc(b1-3)Gal(b1-4)GlcNAc(b1-3)Gal(b1-4)GlcNAc(b1-2)Man(a1-3)]Man(b1-4)GlcNAc(b1-4)[Fuc(a1-6)]GlcNAc
# Outline: (§1)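 The Consortium for Functional Glycomics database supplied 3228 glycan arrays, of which those lacking an available protein sequence were dropped. The binding signal, a within-array Z-score, was averaged across arrays of the same protein sequence and across linkers. Negative scores can be read as non-binding.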
# [2] = biological target: GlcNAc(b1-4)GlcNAc(b1-4)GlcNAc(b1-4)GlcNAc(b1-4)GlcNAc
# Outline: as §1
# [3] = biological target: Man(a1-3)[Man(a1-6)]Man(b1-4)GlcNAc(b1-4)GlcNAc
# Outline: as §1
# [4] = biological target: Neu5Ac(a2-3)Gal(b1-3)[GlcNAc(b1-6)]GalNAc
# Outline: as §1
# Neu5Ac(a2-3)Gal(b1-4)Glc = biological target: Neu5Ac(a2-3)Gal(b1-4)Glc
# Outline: as §1
# [5] = biological target: Neu5Ac(a2-3)Gal(b1-4)GlcNAc(b1-2)Man
# Outline: as §1
# [6] = biological target: Neu5Ac(a2-3)Gal(b1-4)GlcNAc(b1-6)[Neu5Ac(a2-3)Gal(b1-3)]GalNAc
# Outline: as §1
# [7] = biological target: Neu5Ac(a2-3)Gal(b1-4)[Fuc(a1-3)]GlcNAc(b1-3)GalNAc
# Outline: as §1
# [8] = biological target: Neu5Ac(a2-6)Gal(b1-4)GlcNAc(b1-2)Man(a1-6)[Gal(b1-4)GlcNAc(b1-2)Man(a1-3)]Man(b1-4)GlcNAc(b1-4)GlcNAc
# Outline: as §1
# [9] = biological target: Neu5Ac(a2-6)Gal(b1-4)GlcNAc(b1-3)Gal(b1-3)GlcNAc
# Outline: as §1
# [10] = biological target: Neu5Ac(b2-6)Gal(b1-4)GlcNAc
# Outline: as §1
binder,measurement,setting,value
B1,glycan array binding signal (z-score),[1],3.79
same,glycan array binding signal (z-score),[2],-0.951
same,glycan array binding signal (z-score),[3],-0.233
same,glycan array binding signal (z-score),[4],0.671
same,glycan array binding signal (z-score),Neu5Ac(a2-3)Gal(b1-4)Glc,0.689
same,glycan array binding signal (z-score),[5],2.84
same,glycan array binding signal (z-score),[6],-0.221
same,glycan array binding signal (z-score),[7],5.03
same,glycan array binding signal (z-score),[8],1.71
same,glycan array binding signal (z-score),[9],-0.945
same,glycan array binding signal (z-score),[10],-0.47
